# Test results from ChEMBL document CHEMBL3988442, “University of Dundee, Small-Polar-MMV Screening Library” (2021).
# Screen size: about 48,000 compounds; about 13,000 (27%) showed an effect of 50% or more. This is one part of the list.
# Test system: Wolbachia pipientis
# Test: Anti-Wolbachia Cell-Based Screen
# Assay type: functional
# Set-up: scale not given: in the data most compounds retested in dose-response had high values
# Conditions: 5 µM
row,SMILES,Percent Effect [%]
1,COc1cc(C(=O)NCC2CC2)nc2c(C)cc(F)cc12,82.93
2,COc1ccc(Br)cc1CCC(=O)N1CCCC1,-8.693
3,CC(CC(=O)N1CCC(c2nnc3n2CCC3)CC1)n1cccc1 (stereo unspecified),-3.041
4,O=C(NCC1CCOC1)N1CCN(c2ncccn2)CC1 (stereo unspecified),14.21
5,CC(=O)c1ccc(NC(=O)c2ccc3c(c2)C2(CCCCC2)CN3)cc1.O=C(O)C(F)(F)F,13.81
6,CCc1ccc(S(=O)(=O)N2CC3(COC(C)(C)OC3)C2)s1,-8.267
7,CC(C)CC(C(=O)N1CCCSCC1)N1CCCCC1=O (stereo unspecified),-10.63
8,Cc1ccc(C2CCCCCN2Cc2cn(C)nc2C)s1 (stereo unspecified),10.12
9,CC(C)n1cc(CN2CCCN(C(=O)c3ccc[nH]3)CC2)cn1,-9.453
10,Cc1cc(C(=O)N2CCC3(CC2)CC(c2cccnc2)C(=O)N3)no1.O=C(O)C(F)(F)F (stereo unspecified),102.9
11,CCOc1ccccc1C(CC(=O)O)NC(C)=O (stereo unspecified),10.47
12,COc1ccc(NC(=O)NC(C)c2nc[nH]n2)cc1 (stereo unspecified),-2.331
13,CC(C)c1nc(CNc2ccc(CCO)cc2)cs1,-6.765
14,CS(=O)(=O)NCc1cc(-c2cc(F)cc(F)c2)nc(N2CCCC2)n1,85.03
15,CC(CO)(NC(=O)Nc1nnc(C(F)F)s1)C1CC1 (stereo unspecified),-2.731
16,Cc1cnc(N2CC[C@@H]3O[C@@H](COCc4ccccn4)CC[C@@H]32)nc1.O=C(O)C(F)(F)F.O=C(O)C(F)(F)F,7.451
17,Cc1cn[nH]c1C1CCCN1Cc1ccc(F)c(F)c1 (stereo unspecified),102.9
18,CC(=O)N1CCN(C(=O)CNc2ccc3ncsc3c2)CC1,-9.479
19,CC(C)n1ccnc1CN1CCCN(C(=O)COC2CCCC2)CC1,-4.301
20,Cc1cnc(N2CCOC3(CCCN(c4ncccn4)C3)C2)nc1 (stereo unspecified),-13.37
21,CCN(C)CC1CCN(C(=O)Nc2ccc(C)cc2)C1 (stereo unspecified),-10.96
22,CC(C)(C)n1cc(C(=O)N2CCCN(Cc3cccs3)CC2)cn1,-3.981

row,SMILES,Percent Effect [%]
1,Cc1cc(CN2CCc3nn(C(C)C)c(=O)cc3C2)no1,-4.35
2,Cn1ccnc1-c1nc(NC2CCCC2)ncc1-c1cccc(F)c1,77.55
3,CCn1nc(C)c(CN2CCC(c3ccn[nH]3)C2)c1C (stereo unspecified),102.4
4,O=C(NCCc1ccccc1)N1CCC(C2OCCO2)CC1,12.73
5,CC(C#N)CN(C)C(=O)CCNC(=O)OC(C)(C)C (stereo unspecified),95.62
6,CS(=O)(=O)N1CCO[C@@H]2CN(C(=O)c3cccnc3)C[C@@H]2C1,94.69
7,CCC(O)CN1CCN(C(=O)c2ccn(-c3cccc(F)c3)n2)CC1 (stereo unspecified),-17.79
8,CCCS(=O)(=O)NCC1CCOc2ccccc2C1 (stereo unspecified),-3.198
9,NCCCC(=O)N1CCC2(CC1)CN(C(=O)c1ccc(Cl)cc1)CCO2,114.9
10,O=C(CCc1nc(Cl)n[nH]1)NC1CCCN(C2Cc3ccccc3C2)C1 (stereo unspecified),-44.69
11,CCNC(=O)C(C)NC(=O)Nc1ccccc1SC(F)(F)F (stereo unspecified),-8.555
12,CC(=O)Nc1ccc(CNC2COc3c2ccc(C)c3C)cc1 (stereo unspecified),-7.711
13,CC(C)Cc1cc(CNC(=O)c2cccc3c2NCCC3)no1,2.864
14,c1ccc(CCCN2CC[C@H](c3nnc(-c4cccnc4)o3)C2)cc1,5.165
15,CN(C)C(=O)CN1CCC2(COCc3cnc(-c4ccccc4)nc32)C1 (stereo unspecified),100.5
16,CC(C)CC(=O)Nc1c(-c2ccc(F)cc2)ncn1C,20.71
17,Cc1noc(C)c1C(=O)N1CCC2(CCc3ccccc3C(=O)N2)C1 (stereo unspecified),127.4
18,Cc1cnn(CCC(=O)NS(=O)(=O)N2CCCc3ccccc32)c1,4.859
19,COc1ccc(C(=O)N2CC(=O)N(C3CCC3)CC(O)C2)cc1OC (stereo unspecified),103.9
20,Cc1ccc(N(Cc2ccco2)C(=O)CC2=NN(C)C(=O)C2)cc1,134.3
21,Cc1cnn(CC2CCCCN2Cc2nnc(C3CC3)n2C)c1 (stereo unspecified),0.7799
22,CCc1ccc(CN2CC[C@@H]3CN(S(C)(=O)=O)CCO[C@@H]3C2)o1.O=C(O)C(F)(F)F,2.069

row,SMILES,Percent Effect [%]
1,COc1ccc(Cl)cc1NCCC(=O)NCCNc1cnccn1,93.92
2,Cc1ccc(F)cc1S(=O)(=O)N1C[C@@H](C)[C@@](C)(O)C1,-12.21
3,Cc1cccc(C(=O)NC2CCN(c3cnn(C)c3)C2=O)n1 (stereo unspecified),-1.568
4,CC(C)[C@H]1CN(S(=O)(=O)c2cccnc2)C[C@@H]1N,-3.763
5,COC(=O)NCC(=O)NC(c1ccc(Cl)cc1)C(F)(F)F (stereo unspecified),-6.665
6,Cl.O=C(CN1CCC[C@H]1C(=O)O)NCCOc1cccc(Cl)c1,-9.308
7,CC(C)NC(=O)c1cnc(Sc2nccn2C)c(Cl)c1,7.154
8,Cc1ccc(S(=O)(=O)NCCNC(=O)c2cncnc2C)cc1,2.217
9,CS(=O)(=O)CCOCCNc1ccc(Br)cn1,-8.426
10,Cc1nc(CN2CCCN(Cc3nc4c(F)cccc4[nH]3)CC2)no1,93.2
11,c1ccc(C(CC2CN(Cc3ncc[nH]3)CCO2)c2ccccc2)cc1 (stereo unspecified),116.4
12,Cc1noc(CCNC(=O)c2ccc(Br)c(S(=O)(=O)N(C)C)c2)n1,13.21
13,Cc1ncoc1C(=O)N1CCCC(C(=O)c2cccc(OC(C)C)c2)C1 (stereo unspecified),-0.1018
14,CC(C)=CCC1(CO)CCCN(Cc2nccs2)C1 (stereo unspecified),1.266
15,CC(=O)NCCNC(=O)NCCCc1cccc(F)c1,-6.354
16,CCC(NC(=O)c1ccco1)c1ccccc1OCC(=O)N1CCCC1 (stereo unspecified),7.206
17,CCOCC1CN(CC2CC2)Cc2cnn(C)c21 (stereo unspecified),-17.33
18,O=C(O)C(F)(F)F.O=C(O)C(F)(F)F.c1ccc(N2CC[C@H](OCC3CC3)[C@@H]2Cc2cccnc2)nc1,102.1
19,Cn1ncc2c(=O)[nH]c(CN3CCC(Cc4ccccc4)CC3)nc21,-8.773
20,Cc1cccc(CN2CCc3cc(C(=O)O)c(N(C)C)nc3CC2)n1.O=C(O)C(F)(F)F.O=C(O)C(F)(F)F,105.7
21,Cc1cc(=O)n(CC(=O)NCC2CCCO2)c(-c2ccc(F)cc2)n1 (stereo unspecified),12.17
22,CNC(=O)NC(=O)C(C)N1CCC(c2c[nH]c3ccc(OC)cc23)CC1 (stereo unspecified),1.858
